697 NFkB inh – inhibitors of the PMA/ionomycin-induced NF-kB reporter in 697 B cells; 697 B-cell NF-kB luciferase reporter, 16 h; inhibition, % at 4 µM; 330,000 tested, 0.33% active; AID 435022; in the data active = inhibition above about 35%
Jurkat NFkB inh – inhibitors of the PMA/ionomycin-induced NF-kB reporter in Jurkat cells | PMA/ionomycin-induced NF-kB luciferase reporter, luminescence | inhibition, % at 4 µM | 330,000 tested, 0.53% active | AID 435003; in the data active = inhibition above about 50%
Shn3 3UTR inh – inhibitors of Schnurri-3 3'UTR reporter in osteoblasts; inhibition, % at 12.5 µM; Clone20 osteoblast Shn3 3'UTR firefly luciferase, 24 h; 360,000 tested, 0.52% active; AID 588674;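 active = mean inhibition of at least 75% with every replicate also reaching 75%; inconclusive = mean inhibition at least 75% but some replicate below; inactive = mean inhibition below 75%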
Calb FLC – affects C. albicans growth with fluconazole; 300,000 tested, 0.57% active; AID 1979; C. albicans CaCi-2 (fluconazole-resistant clinical isolate) + fluconazole, Alamar Blue growth, 48 h; growth inhibition, % (test concentration not listed);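 active = growth inhibition above about 58% in most replicates, limit read from the data, passing the limit was not always enough; inconclusive = exactly half the replicates above a set limit; inactive = most replicates below a set limit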;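 also: all wells also contain fluconazole at 8 µg/ml as a sub-toxic cotreatment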
Beta cell apopt – beta cell apoptosis inhibition; INS-1E cytokine-induced death, ATP luminescence, 48 h; percent of positive-control rescue, neutral wells zero; protection from apoptosis, % (test concentration not listed); 300,000 tested, 0.8% active;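 active = Every replicate reaches about 75%, or at least half do and their mean reaches it too, limit read from the data; inconclusive = At least half of replicates reach the limit but their mean does not; inactive = Under half of replicates reach the limit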;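 also: higher means more ATP so stronger rescue from cytokine killing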
697 NFkB conf – inhibitors of the PMA/ionomycin-induced NF-kB reporter in 697 B cells, retest | shares compounds with 697 NFkB inh | 697 B-cell NF-kB luciferase, 16 h | inhibition, % at 4 µM | 2,000 tested, 35% active; in the data active = inhibition mostly above about 28%, no sharp cut-off; inactive = mostly below about 22%
Large screens that a line does not name were inactive (follow-up assays come after a bar, where shown). Compounds with a hit are over-represented: about 2% of the library has one in this group of screens.

O=C(CCN1CCN(c2ccccc2)CC1)N/N=C/c1ccc([N+](=O)[O-])o1	none
COc1cccc(/C=N/NC(=O)C(=O)N/N=C/c2cccc(OC)c2O)c1O	none (no result: 697 NFkB inh, Jurkat NFkB inh, Calb FLC, Beta cell apopt)
Cc1ccn2cc(CCNC(=O)COc3ccccc3)nc2c1	none | 697 NFkB conf inactive
C/C(=N\Nc1ccc(C(=O)O)cc1)c1ccc(Br)cc1	none | 697 NFkB conf inactive
Cc1nnc2sc(SCc3ccc(Br)cc3)nn2c1=O	697 NFkB inh 37 | 697 NFkB conf inactive
Cc1ccc(/C=C2\SC(=S)N(CCC(=O)Nc3cccnc3)C2=O)cc1	697 NFkB inh 52.3 (no result: Beta cell apopt) | 697 NFkB conf inactive
C=C(CCC(=O)c1ccccc1)C(=O)c1ccccc1	none (no result: 697 NFkB inh, Jurkat NFkB inh)
O=C(NC1CCCc2ccccc21)c1ccc(Br)cc1 (stereo unspecified)	none
COc1ccc(/C=C2\SC(=S)N(CCC(=O)Nc3ccc(O)cc3)C2=O)cc1	697 NFkB inh 47.5 (no result: Beta cell apopt) | 697 NFkB conf 37.5
CCC(=O)NC(c1ccco1)c1cc(Cl)c2ccccc2c1O (stereo unspecified)	none (no result: Calb FLC)
O=C(N/N=C/c1ccc[nH]1)c1cc2ccccc2cc1O	Calb FLC inconclusive
CCOc1cc(CNCCO)cc(Br)c1OCc1ccccc1Cl	none
CCC(C)NC(=O)c1c(N)n(/N=C/c2cccnc2)c2nc3ccccc3nc12 (stereo unspecified)	none
CC1(C)Cc2c(sc(NC(=O)Cc3ccccc3)c2C#N)CO1	697 NFkB inh 41 | 697 NFkB conf inactive
Cc1csc(NC(=O)/C=C/c2ccc3c(c2)OCO3)n1	697 NFkB inh 69.8 | 697 NFkB conf 64.2
O=S(=O)(/N=C(\c1ccc(F)cc1)N1CCOCC1)c1ccccc1	none (no result: 697 NFkB inh, Jurkat NFkB inh, Calb FLC, Beta cell apopt)
Cc1nc2cc(-c3ccc(Cl)cc3)nn2c(C)c1CCC(=O)NC(C)c1ccc2c(c1)OCCO2 (stereo unspecified)	697 NFkB inh 37 | 697 NFkB conf 27
O=C(Nc1ccc2c(c1)OCCO2)C(=O)c1c[nH]c2ccccc12	none | 697 NFkB conf inactive
C#CCn1c(S(=O)(=O)Cc2ccccc2Cl)nc(-c2ccccc2)c1-c1ccccc1	none
CC(=O)Nc1nc(C)c(-c2csc(Nc3cccc([N+](=O)[O-])c3)n2)s1	697 NFkB inh 45 | 697 NFkB conf inactive
CC1CCN(C(=O)COC(=O)c2ccccc2NCCO)CC1	none (no result: 697 NFkB inh, Jurkat NFkB inh, Calb FLC, Beta cell apopt)
O=C(CCCN1C(=O)/C(=C/c2ccccc2Cl)SC1=S)Nc1cccnc1	697 NFkB inh 83 | 697 NFkB conf 61
Cc1ccc(S(=O)(=O)CCC(=O)OCC(=O)N(C)c2ccccc2)cc1	none (no result: 697 NFkB inh, Jurkat NFkB inh, Calb FLC, Beta cell apopt)
COC(=O)COc1cccc2c(=O)n(CC(=O)N3CCCCC3)ccc12	697 NFkB inh 43 | 697 NFkB conf inactive
Cc1ccccc1N1CC(=O)Nc2c(oc3nc(-c4ccccc4)cc(C)c23)C1=O	697 NFkB inh 38.4 | 697 NFkB conf inactive
C(=C\c1nc2ccccc2[nH]1)/c1ccccc1	none | 697 NFkB conf inactive
COc1ccc(O)c(/C=N/NC(=O)c2ccc(N3CCCC3=O)cc2)c1	Calb FLC inconclusive | 697 NFkB conf inactive
CCCCN1C(=O)/C(=C/C=C2\Oc3ccccc3N2CC)SC1=S	none (no result: 697 NFkB inh, Jurkat NFkB inh, Beta cell apopt)
Clc1ccc(NC2=NCCCCC2)cc1	697 NFkB inh 36 | 697 NFkB conf inactive
COc1ccc(C(C)(O)c2nc(-c3ccc(S(C)(=O)=O)cc3)cs2)cc1 (stereo unspecified)	none (no result: 697 NFkB inh, Jurkat NFkB inh, Calb FLC, Beta cell apopt)
COc1cc(-c2nc(S(=O)(=O)c3ccc(C)cc3)c(N3CCOCC3)o2)cc(OC)c1OC	697 NFkB inh 42 | 697 NFkB conf inactive
Cc1cc(-c2csc3nc[nH]c(=S)c23)cc(C)c1C	697 NFkB inh 35 | 697 NFkB conf inactive
Cc1ccc(/C=C/c2nnc(-c3ccccc3)o2)cc1	none
CCOc1ccc(/C=C2/SC(=S)N(CCC(=O)Nc3ccc(C(=O)O)cc3)C2=O)cc1	697 NFkB inh 77.0 | 697 NFkB conf 77.0
COc1cccc(-c2nc(-c3ccc(C(=O)O)cc3)no2)c1	none | 697 NFkB conf inactive
CCCCNc1nc(N)nc(-c2cc(Cl)ccc2O)n1	none | 697 NFkB conf inactive
COc1cccc(/C=C2/SC(=S)N(CCCC(=O)Nc3ccc(O)cc3)C2=O)c1	697 NFkB inh 79.6 | 697 NFkB conf 74.4
O=C(/C=C/c1ccccc1)Nc1ccc2c(c1)OCCO2	none | 697 NFkB conf inactive
CC1CCN(c2ccc(C(=O)OCC(=O)NCCN3C(=O)CSC3=O)cc2[N+](=O)[O-])CC1	697 NFkB inh 38 | 697 NFkB conf inactive
Cc1ccc(/C=C2/SC(=S)N(CCCC(=O)Nc3ccc(O)cc3)C2=O)cc1	697 NFkB inh 87.7 (no result: Beta cell apopt) | 697 NFkB conf 93.3
O=C(CSc1ccc2c(c1)OCCO2)Nc1ccc(Br)cc1	none
O=C(CCCN1C(=O)S/C(=C/C=C/c2ccccc2)C1=O)Nc1ccc(C(=O)O)cc1	697 NFkB inh 49.2 | 697 NFkB conf 49.3
Cc1ccc(-c2cc(C(=O)NCCCN3CCOCC3)no2)cc1	697 NFkB inh 87 | 697 NFkB conf 85
CCCCN(C(=O)COC(=O)COc1c(C)cc(C)cc1C)c1c(N)n(CCC)c(=O)[nH]c1=O	none
OCC1CCCCN1CCNCc1cn[nH]c1-c1cccc2ccccc12 (stereo unspecified)	none
CCOC(=O)C1=C(NC(=S)NC(=O)c2ccccc2)c2ccccc2CC1(C)CC (stereo unspecified)	none | 697 NFkB conf inactive
CC(C)CN(CC(C)C)c1nn[nH]n1	none (no result: 697 NFkB inh, Jurkat NFkB inh, Calb FLC, Beta cell apopt)
COc1ccc(/C=C2\SC(=O)N(CCCC(=O)Nc3ccc(C(=O)O)cc3)C2=O)cc1OC	697 NFkB inh 62.3 | 697 NFkB conf 70.8
CCCn1nc(Oc2nc(NCC)nc(NC(C)C)n2)ccc1=O	697 NFkB inh 62 | 697 NFkB conf inactive
CCCc1nnc(NC(=O)CS(=O)(=O)c2ccc(C)cc2)s1	none
COc1ccc(C(=O)Nc2ccccc2C(=O)NCc2ccco2)cc1OC	697 NFkB inh 37 | 697 NFkB conf 31
O=C(/C=C/Sc1ccccc1)c1ccccc1	none | 697 NFkB conf inactive
O=C(NNC(=O)c1cc2ccccc2[nH]1)OCc1ccccc1	none (no result: Calb FLC)
Cc1ccc(-c2n[nH]c(=O)c3ccccc23)cc1S(=O)(=O)NCCN1CCOCC1	none
O=C(NCc1ccccc1)c1ccc(C(=O)NCc2ccccc2)cc1	none (no result: 697 NFkB inh, Jurkat NFkB inh, Calb FLC, Beta cell apopt)
COc1ccc(OC)c(NC(=S)NC(=O)c2ccc(Br)o2)c1	none
COc1ccccc1NC(=S)N1CCNC(=O)C1CC(=O)Nc1cccc(C)c1 (stereo unspecified)	697 NFkB inh 38 | 697 NFkB conf inactive
O=c1c2ccccc2cnn1-c1ccc(Br)cc1	none
O=C(CSc1ncn[nH]1)Nc1ccc(Cl)c(Cl)c1	697 NFkB inh 35.2 | 697 NFkB conf inactive
O=C(OC1C2C=CC1C1C(=O)NC21)c1ccccc1 (stereo unspecified)	none (no result: 697 NFkB inh, Jurkat NFkB inh, Calb FLC, Beta cell apopt)
COc1ccc(-c2cnc(C(O)c3ccc(CN4CCCCC4)cc3)[nH]2)cc1 (stereo unspecified)	none (no result: 697 NFkB inh, Jurkat NFkB inh, Calb FLC, Beta cell apopt)
